This passage reports outcome results from PubChem BioAssay AID1053124 (Broad Institute, 2014).

A short description of this experiment: viability loss in A549 lung cells – cell-based, ATP luminescence, cherry-pick, set 2, cytotoxicity control, dose response (AID 1053124).

Structures are written as SMILES. Measured potencies and affinities stand elsewhere. Calls of active or inactive are those of the source.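 How the source made its calls: active means cell killing whose fitted half-effect concentration is at most twice the top valid dose tested; inconclusive means flat curve with 30 to 70% killing, or a poor fit; inactive means effect in the rising direction, plus the rest.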

For the compound `CC12CC(c3ccccc3O1)C(C(=O)OCc1ccccc1)C(=O)N2` (stereo not drawn), the compound was classed as inactive.
Take `CC(C)OP(=O)(O)NC(=O)c1ccccc1`: the compound was classed as inactive.
As for `N#CC1=C(N)Oc2cc(O)ccc2C1c1ccc2c(c1)OCO2` (stereo not drawn), the compound was called inactive.
